The results in this text go back to PubChem BioAssay (NCI).

The panel holds about 83,000 compounds, 20% with a hit somewhere; the sample as a whole holds those more often.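 Activity criterion: percent growth below 10, measured after cells in 96-well plates were exposed to a single compound concentration for 48 hours.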 Unmarked numbers belong to inactive results. Activity calls are given as the source filed them.

Holding throughout (experiment): NCI-60 one-dose screen, 48 h (100 = growth as untreated, 0 = no growth, -100 = all killed)
The subject of assay [1] is NCI-H23 lung. Conditions: 10 µM unless noted.
For assay [2], the system named is NCI-H226 lung. Conditions: 10 µM unless noted.
Assay [3] has as its system NCI-H322M lung. Conditions: 10 µM unless noted.
In assay [4] the test system is HOP-62 NSCLC. Particulars: 10 µM unless noted.
Assay [5] concerns NCI-H460 lung. Particulars: 10 µM unless noted.
Assay [6] relates to HOP-92 NSCLC. Particulars: 10 µM unless noted.
Assay [7] relates to NCI-H522 lung. Particulars: 10 µM unless noted.
Assay [8] deals with A549/ATCC NSCLC. Particulars: 10 µM unless noted.
Assay [9] deals with 786-0 renal. Particulars: 10 µM unless noted.
The subject of assay [10] is COLO 205 colon. Conditions: 10 µM unless noted.
For assay [11], the system named is DU-145 prostate. Conditions: 10 µM unless noted.
The subject of assay [12] is K-562 leukemia. Particulars: 10 µM unless noted.
For assay [13], the system named is MALME-3M melanoma. Particulars: 10 µM unless noted.
The subject of assay [14] is MDA-MB-231 breast. Particulars: 10 µM unless noted.
Assay [15] has as its system RXF 393 renal. Conditions: 10 µM unless noted.
Assay [16] concerns SF-268 CNS. Particulars: 10 µM unless noted.
Assay [17] deals with SF-295 CNS. Particulars: 10 µM unless noted.
In assay [18] the test system is SF-539 CNS. Conditions: 10 µM unless noted.
The test system of assay [19] is UACC-257 melanoma. Particulars: 10 µM.
The subject of assay [20] is M14 melanoma. Particulars: 10 µM unless noted.

For the compound `Cc1cn(-c2cc(NC(=O)c3cncc(C#Cc4cnc5ccc(O[C@@H]6CCOC6)nn45)c3)cc(C(F)(F)F)c2)cn1`, the growth in assay [1] was -46.6% (active); in assay [2], -16% (active); in [3] it was -12.7% (active); in assay [4] it was -12% (active); in assay [5], -76.9% (active); in [6] it was -44.6% (active). Also, the growth in [7] is -69.3% (active); in [8], -75.3% (active); in assay [9] it was -88.2% (active); in [10], -84.9% (active); in [11], -86.5% (active); in assay [12], -17.6% (active). Besides, the growth was -83% (active) in [13]; -35.5% (active) in assay [14]; -91.5% (active) in assay [15]; -42.1% (active) in assay [16]; -21.7% (active) in assay [17]; -90.5% (active) in assay [18]. Further, the growth in assay [19] was -19% (active); in assay [20], -96.2% (active).
Consider `COc1ccc(-c2cc(-c3ccc(Cl)cc3)nc3nc(N)nn23)cc1`, for which the growth in assay [1] was 108%; in assay [2], 99.6%; in [3], 102%; in assay [4], 107%; in [5] it was 107%; in [6] it was 102%. Further, the growth in [7] was 93.9%; in assay [8] it was 93.8%; in assay [9], 87.7%; in assay [10], 105%; in assay [11], 101%; in [12] it was 116%. The growth in [13] is 118%; in [14] it was 104%; in assay [15], 91.8%; in [16], 89.9%; in [17] it was 97.3%; in assay [18], 95.5%. Further, the values for the growth in [19] and in assay [20] were 109% and 117%, respectively.
Turning to `COc1ccccc1/C=C/C=N/NC1=NC2C(S1)N(C)C(=O)N2c1ccccc1` (stereo not given), the growth in assay [1] was 30.1%; in [2], 45.5%; in assay [3] it was 38.1%; in assay [4] it was 46%; in [5], 2.27% (active); in assay [6], 38.9%. Moreover, the growth is 13.1% in assay [7]; 22.5% in [8]; 16.8% in assay [9]; -4.6% (active) in assay [10]; 8.54% (active) in assay [11]; 14.3% in assay [12]. Besides, the growth is 45.7% in assay [13]; 18.8% in assay [14]; 1.56% (active) in assay [15]; 44.4% in [16]; 9.01% (active) in assay [17]; -15.5% (active) in assay [18]. Also, the growth in assay [19] was 79.8%; in assay [20], -12.1% (active).
With `O=C(Nc1cccc(Cl)c1)Nc1nc2ccc(-c3cccc4ccccc34)cc2s1`, the growth is 24.6% in assay [1]; 57.5% in assay [2]; 71.1% in assay [3]; 61% in assay [4]; 34.1% in assay [5]; -2.69% (active) in [6]. Besides, the growth was 25.8% in assay [7]; 36.9% in [8]; 82.5% in assay [9]; 49.7% in [10]; 42.7% in assay [11]; 17.9% in assay [12]. Further, the growth in assay [13] is 42.8%; in assay [14], 75.2%; in assay [15] it was 84.4%; in assay [16] it was 66.7%; in [17] it was 63.4%; in assay [18], 87%. In addition, the growth in assay [19] was 50.6%; in assay [20], 68.7%.
For the compound `COc1ccc(OC)c(NC2=C(Cl)C(=O)C(C)=C(C)C2=O)c1`, the growth in [1] is 85.8%; in assay [2], 84.2%; in assay [3], 103%; in [4], 92.1%; in assay [5], 98.4%; in assay [6], 96.6%. For the same compound, the growth was 87.2% in assay [7]; 101% in assay [8]; 102% in assay [9]; 107% in assay [10]; 104% in assay [11]; 55.8% in [12]. Further, the growth in assay [13] is 98.7%; in assay [14], 76.6%; in assay [15] it was 107%; in assay [16], 93.9%; in [17] it was 100%; in [18], 99%. The growth was 86.8% in [19] and 97.8% in assay [20].
Turning to `CN1CCN(Cc2ccc(NC(=O)c3cncc(C#Cc4cnc5ccc(O[C@H]6CCOC6)nn45)c3)cc2C(F)(F)F)CC1`, the growth in assay [1] was -53.5% (active); in assay [2], -63.8% (active); in assay [3], -36.4% (active); in assay [4], -77.7% (active); in assay [5] it was -77.7% (active); in assay [6] it was -38.3% (active). Moreover, the growth is -72.1% (active) in assay [7]; -87.7% (active) in assay [8]; -89.7% (active) in assay [9]; -89.1% (active) in assay [10]; -78.9% (active) in assay [11]; 0.583% (active) in assay [12]. Further, the growth in assay [13] is -87.5% (active); in [14] it was -59.7% (active); in assay [15], -76.9% (active); in [16], -63.8% (active); in assay [17] it was -81.8% (active); in assay [18], -92% (active). Further, the growth in assay [19] is -52% (active); in [20], -87.2% (active).
As for `CCCCCCNC(=O)Oc1ccc(/C(=C(/C)c2ccc(OC)cc2)c2ccc(OCCN3CCCC3)cc2)cc1`, the growth in assay [1] was 78.8%; in [2], 96.6%; in assay [3], 86.2%; in assay [4] it was 88.4%; in assay [5] it was 55.3%; in [6], 62.8%. Moreover, the growth in assay [7] is 92.2%; in assay [8] it was 73.3%; in [9], 40.9%; in assay [10], 76.2%; in assay [11], 91.6%; in assay [12] it was 6.93% (active). In addition, the growth was -13.6% (active) in assay [13]; 65.7% in assay [14]; 61.9% in assay [15]; 83.6% in assay [16]; 46.8% in [17]; 37.7% in [18]. The values for the growth in assay [19] and in assay [20] were 2.85% (active) and -35.5% (active), respectively.
